# The list is not random: actives were taken first. Their share in the collection is about 17%.
# HT1080 IDH1KD tx = HT-1080 IDH1 knockdown cell toxicity (counter line); HT-1080 IDH1 knockdown viability, ATP luminescence, 48 h; actives 2% (n = 360,000); Potency, µM (series often up to 46.1 µM), for the others: at the highest dose activity, negative = toxicity, most hits filed as cytotoxic;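 further: 0% = DMSO wells and -100% = cell-free medium wells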
#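 Knockdown cells (IDH1KD HT-1080) received compounds 2 h after plating at 750 cells/well and were kept 48 h at 37 °C in 5% FBS RPMI. A CellTiter-Glo luminescence read gave % activity for curve fitting.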
# DT40 TDP1 CPT = growth inhibition of DT40 Tdp1-/-;hTDP1 cells with camptothecin (screen for TDP1 inhibitors); Potency, µM (highest dose often 46.2 µM), inactives show top-dose activity change, negative = growth inhibition, usual class: inhibitors; AID 686979; actives 12% (n = 420,000); chicken DT40 Tdp1-/-;hTDP1 cells + 20 nM CPT, ATP luminescence, 48 h; further: on the % scale 0 is the no-effect control and ±100 the full control effect; nearly all actives have a fitted effect of over 55% in size
#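 Cell growth measured by CellTiter-Glo luminescence after a minimum 48 h, 37 C compound exposure with 20 nM CPT in Tdp1-knockout DT40 cells stably expressing hTDP1, seeded 400/well; qHTS titration format.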
# TGFb SMAD3 inh = inhibitors of TGF-b signaling. actives 1.2% (n = 410,000). Potency, µM (series often up to 46.1 µM), inactives show at the highest dose activity, negative = inhibition, usual class: inhibitors. AID 588855. HepG2 CAGA-GFP TGF-b/SMAD3 reporter, GFP fluorescence, 18 h; TGF-beta stimulated, 500 pg/mL final; further: on the % scale 0 is the no-effect control and ±100 the full control effect; nearly all actives have a fitted effect of over 65% in size
#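 TGF-beta reporter screen: HEPG2 CAGA-GFP, 1% FBS, 500 pg/mL TGF-beta final, 18 h; per-cell GFP summed per well; curves fitted and categorized by class.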
# DT40 TDP1 no CPT = qHTS for Inhibitors of human tyrosyl-DNA phosphodiesterase 1 (TDP1): qHTS in cells in absence of CPT; DT40 Tdp1-/- hTDP1 cells, no CPT, ATP luminescence, 48 h; Potency, µM (top dose mostly 46.2 µM), for inactives: top-dose activity change, negative = growth inhibition, hits mostly inhibitors; actives 15% (n = 420,000); AID 686978, 2013; further: on the % scale 0 is the no-effect control and ±100 the full control effect; nearly all actives have a fitted effect of over 55% in size
#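 Readout: luminescence from CellTiter-Glo after 30 min in the dark at RT. Cells: DT40 Tdp1-/- with stable hTDP1, 400/well. Exposure: compounds alone, ≥48 hr, 37 °C.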
# HepG2 tox = counter-screen for TGF-b inhibitors: cytotoxicity in HepG2 cells | Potency, µM (highest dose often 46.1 µM), for the others: at the highest dose activity change, negative = cytotoxicity, usual class: cytotoxic | actives 0.76% (n = 410,000) | HepG2 CAGA-GFP viability, ATP luminescence, 18 h | AID 588856
#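 HepG2 CAGA-GFP cells (1000/well, DMEM with 1% FBS) received compound, then TGF-beta at 500 pg/mL final, and were incubated 18 hours at 37 degrees C. Viability was read by CellTiter-Glo luminescence. Media-only wells were set as complete cell-killing and DMSO as no toxicity.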
# HT1080NT lethal = kills 2HG-producing HT-1080-NT fibrosarcoma cells. HT-1080-NT fibrosarcoma viability, CellTiter-Glo ATP luminescence, 48 h. Potency, µM (series often up to 46.1 µM), for the others: top-dose activity, negative = less viability, hits mostly cytotoxic. actives 1.6% (n = 360,000);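 further: NT is the 2HG producing partner of a matched IDH1 knockdown line; 0% = DMSO-treated cells and -100% = media-only wells without cells; nearly all actives have a fitted effect of over 55% in size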
#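 HT-1080-NT fibrosarcoma cells (2HG-overproducing), 750 cells/well in RPMI with 5% FBS, dosed after 2 h and incubated 48 h at 37C. CellTiter-Glo luminescence normalized to DMSO and no-cell wells; concentration-response curves fitted and classed.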
# * marks the source's active call; other numbers are inactive results; u = inconclusive; x = no result shown; [ ] = remark or other dose. The call rests on the fitted dose curve; in most records, active means well fitted curve in the direction sought with a large enough effect; inconclusive means small, poorly fitted or top-dose-only effect, or another doubt; inactive means no such curve, though single readings can be large; an effect the other way counts as inactive or inconclusive. Potency means the concentration at half of the fitted maximal effect.
SMILES,HT1080 IDH1KD tx,DT40 TDP1 CPT,TGFb SMAD3 inh,DT40 TDP1 no CPT,HepG2 tox,HT1080NT lethal
CCc1cccc(NC(=O)CCn2c(=O)c3cccn3c3cccnc32)c1,x,-22%,u,-17%,-3%,x
CCCCC(=O)N1C(C)CCC1C (configuration not stated),0%,8%,-8%,3%,-35%,6%
Cc1ccc(CNC(=O)C2c3ccccc3C(=O)N3CCc4ccccc4C23)o1 (configuration not stated),u,u,-5%,23µM*,-31%,-1%[9.24 µM]
COc1ccc(CCn2c(=N)c(C(=O)NCc3ccco3)cc3c(=O)n4ccccc4nc32)cc1OC,-3%,7.3µM*,14%,6.5µM*,7%,0%
Cc1ccc(C)n1-c1ccc(C(=O)NN)cc1,-8%,7.3µM*,-3%,21µM*,1%,-9%
CCN(CC)CCOC(=O)c1ccc(Nc2c3c(nc4ccccc24)CCC3)cc1,x,u,u,18µM*,-39%,x
CCc1nc2c(OCc3ccccc3)cccn2c1N(C)C(=O)c1ccc2c(c1)OCO2,9%,u,5%,u,-7%,27%
Cc1cc(C)c2c(-n3cccc3)c(C(=O)NNS(=O)(=O)c3ccc(Cl)cc3)sc2n1,12%,-5%,-3%,-12%,-4%,7%
CC(Oc1cc2oc(=O)c3c(c2cc1Cl)CCC3)C(=O)NCCN1CCOCC1 (configuration not stated),0%,-12%,-12%,-1%,0%,-1%
COC(=O)/C=C1/S/C(=N/NC(=O)c2ccccc2OC)NC1=O,20%,-23%,-6%,u,0%,14%
N#Cc1ccc(C(=O)NCc2ccc3c(c2)CCN3C(=O)c2ccc(F)cc2)cc1,x,u,2%,23µM*,0%,x
COC1CCN(Cc2c(C(=O)N3CCc4ccccc4C3)nc3ccc(Cl)cn23)CC1,11%,-29%,-1%,-18%,-5%,0%
CN(Cc1ccccc1F)c1ncnc2sccc12,-27%,u,-10%,21µM*,-2%,-22%
CCOc1cccc(C2C=C(c3ccc4c(c3)OCO4)NC(c3ccc(Br)cc3)N2)c1O (configuration not stated),x,u,u,16µM*,-36%,x
N#C/C(=C\c1ccc(Oc2ccc(C(F)(F)F)cc2[N+](=O)[O-])cc1)c1nc2ccccc2[nH]1,-8%,-74%,u,21µM*,-18%,-8%
Cn1c(=O)[nH]c(=O)c2c1nc(N1CCCCC1)n2CCCSc1nnnn1-c1ccccc1,-3%,u,-2%,u,-2%,-2%
COc1ccc(Cl)cc1NC(=O)NNC(=O)C(=O)Nc1ccc(F)cc1,u,-18%,-4%,13%,-11%,-2%
Cc1sc2ncn(CC(=O)N3CCN(c4ccc(F)cc4)CC3)c(=O)c2c1S(=O)(=O)N1CCC(C)CC1,x,u,-21%,u,-12%,x
CCOc1ccc(CNC(=O)C2CCN(C3=NS(=O)(=O)C(c4ccc(C)cc4)=C3CC)CC2)cc1,x,18µM*,-7%,u,-28%,x
CCCCC(=O)N1CC(=O)Nc2ccc(F)cc2C1c1ccc(F)cc1 (configuration not stated),0%,u,7%,u,-5%,-1%
Cc1ccccc1N1CCN(c2ccccc2NC(=O)/C=C\C(=O)O)CC1,-5%,16µM*,2%,u,1%,6%
COc1ccc(C(=O)N2CCC(C(=O)N3CCN(c4ccc(OC)cc4)CC3)CC2)cc1,8%,u,12%,u,1%,18%
O=C(NNC(=S)NC1CCCCC1)c1ccc(Cl)s1,-23%,-24%,u,15µM*,-3%,-4%
NC(=NCCc1c[nH]c2ccccc12)NS(=O)(=O)c1ccc(F)cc1,-16%,u,0%,u,9%,-4%
Cc1noc(C)c1CSCC(=O)N1CCN(c2ccc(F)cc2)CC1,-13%,u,-11%,18µM*,-7%,2%
SMILES,HT1080 IDH1KD tx,DT40 TDP1 CPT,TGFb SMAD3 inh,DT40 TDP1 no CPT,HepG2 tox,HT1080NT lethal
COc1cccc(/C=C/c2nc(C#N)c(NCCc3ccc(OC)c(OC)c3)o2)c1,x,u,u,-87%,0%,x
COc1ccc(-n2cc(-c3ccccc3)c3c(NCCCN4CCOCC4)ncnc32)cc1,18µM*,u,10%,u,-20%,21µM*
S=C1CC2CCCC(C2)N1 (configuration not stated),11%,9%,-7%,-2%,-1%,8%
Cc1ccc(N2CCN(c3nc4ccc(C(=O)c5ccccc5)cc4n4cnnc34)CC2)c(C)c1,x,u,0%,18µM*,-11%,x
O=C1CN(C(=O)COc2ccc(Cl)cc2Cl)C(c2ccccc2)c2cc(F)ccc2N1 (configuration not stated),x,16µM*,u,u,-29%,x
O=C(NNc1nc(-c2ccccc2)cs1)c1ccco1,-29%,u,u,16µM*,-4%,u
O=C(NC(C1CC1)C1CC1)C1CCC(=O)N(CCCN2CCCC2=O)C1 (configuration not stated),1%,-3%,-8%,7%,-39%,4%
CCCCN(Cc1ccco1)C(=O)Cn1ncc2c([nH]c3ccccc32)c1=O,x,u,23%,u,7%,x
